Screens (PubChem BioAssay)
AMA1 RON2 block – qHTS for Inhibitors of AMA1-RON; Towards Development of Antimalarial Drug Lead: Primary Screen; Plasmodium falciparum AMA1 (3D7) - RON2 peptide interaction; 360,000 compounds, 0.2% hits; Potency, µM (doses to about 58.2 µM), inactives show at the top dose activity change, negative = inhibition, most hits filed as inhibitors; AID 720542, 2013; AlphaScreen AMA1-biotinylated RON2 peptide binding;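 note: potency is the fitted concentration of half-maximal effect; 0% = vehicle wells and -100% = peptide control; nearly all actives have a fitted effect of over 45% in size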
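AMA1 (3D7) with his tag at 25 nM final met compounds first, then biotinylated RON2 peptide at 25 nM; detection used donor plus acceptor beads, 10 µg/mL apiece, read by AlphaScreen after 30 min at room temperature.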
LmPK inhibitor – qHTS Assay for Inhibitors of Leishmania Mexicana Pyruvate Kinase (LmPK) | AID 1721, 2009 | 290,000 compounds, 0.37% hits | purified LmPK, Kinase-Glo ATP luminescence, 1 h | Potency, µM (highest dose often 57.5 µM), for inactives: at the highest dose activity change, negative = inhibition, usual class: inhibitors; note: potency is the fitted concentration of half-maximal effect; % is set by controls: 0 for no effect and ±100 for the full control effect
Target sequence (Q27686 whole entry, looked up): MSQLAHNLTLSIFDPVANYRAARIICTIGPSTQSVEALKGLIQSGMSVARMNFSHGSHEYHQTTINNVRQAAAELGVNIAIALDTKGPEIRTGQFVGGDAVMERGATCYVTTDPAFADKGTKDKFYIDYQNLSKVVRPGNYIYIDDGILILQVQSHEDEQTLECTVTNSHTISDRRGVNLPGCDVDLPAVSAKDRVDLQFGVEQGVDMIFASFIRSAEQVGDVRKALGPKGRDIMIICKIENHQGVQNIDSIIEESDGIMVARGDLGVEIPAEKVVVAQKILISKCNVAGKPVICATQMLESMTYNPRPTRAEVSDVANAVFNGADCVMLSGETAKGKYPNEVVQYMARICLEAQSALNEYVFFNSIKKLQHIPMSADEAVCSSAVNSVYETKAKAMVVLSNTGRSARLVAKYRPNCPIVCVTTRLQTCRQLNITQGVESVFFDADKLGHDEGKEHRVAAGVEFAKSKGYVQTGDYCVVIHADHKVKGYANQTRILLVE
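0.1 nM LmPK, 0.5 mM PEP, 0.1 mM ADP; 50 mM imidazole pH 7.2, 7 mM MgCl2, 50 mM KCl; 1 h RT. Kinase-Glo luminescence readout, normalized to no-enzyme (full inhibition) and uninhibited wells.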
TbPYK inhibitor – qHTS of Trypanosoma Brucei Inhibitors. 410,000 compounds, 0.12% hits. TbPYK enzyme, Kinase-Glo Plus ATP luminescence, 45 min. AID 624173, 2012. Potency, µM (doses to about 76.8 µM), inactives show at the highest dose activity, negative = inhibition, most hits filed as inhibitors; note: potency is the fitted concentration of half-maximal effect; % is set by controls: 0 for no effect and ±100 for the full control effect; nearly all actives have a fitted effect of over 50% in size
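Luminescent Kinase-Glo Plus end-point after 45 min room-temperature reaction of T. brucei pyruvate kinase started with 130 uM ADP (final). Buffer TEA 50 mM pH 7.2 with KCl, MgCl2, BSA, Tween-20; titration-based qHTS with fitted concentration-effect curves.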
VACV Venus inh – qHTS for Stage-Specific Inhibitors of Vaccinia Orthopoxvirus: Venus Reporter Primary qHTS; Vaccinia virus Venus reporter expression, fluorescence; AID 720580, 2013; Potency, µM (doses to about 36.5 µM), without a hit: top-dose activity change, negative = inhibition, most hits filed as inhibitors; 330,000 compounds, 0.46% hits; calls by dose curve; tested in A549 cells; note: potency is the fitted concentration of half-maximal effect; % is set by controls: 0 for no effect and ±100 for the full control effect; nearly all actives have a fitted effect of over 30% in size
VACV mCherry inh – qHTS for Stage-Specific Inhibitors of Vaccinia Orthopoxvirus: mCherry Reporter Primary qHTS | 310,000 compounds, 0.63% hits | AID 720579, 2013 | Potency, µM (highest dose often 36.5 µM), for inactives: at the top dose activity change, negative = inhibition, usual class: inhibitors | Vaccinia virus mCherry reporter infection, fluorescence; calls by dose curve; tested in A549 cells; note: potency is the fitted concentration of half-maximal effect; % is set by controls: 0 for no effect and ±100 for the full control effect; nearly all actives have a fitted effect of over 35% in size
RE007 growth inh – qHTS Assay for Inhibitors of the HIV-1 protein Vpr; S. pombe RE007 Vpr strain, BacTiter-Glo ATP luminescence, 24 h; Potency, µM (top dose mostly 92.2 µM), for the others: at the highest dose activity change, negative = less growth, actives largely listed as inhibitors; 360,000 compounds, 0.21% hits; active = well fitted falling curve with a large enough effect; inconclusive = small, poorly fitted or top-dose-only effect; inactive = no such curve, though single readings can be large or run the other way; note: potency is the fitted concentration of half-maximal effect; % is set by controls: 0 for no effect and ±100 for the full control effect; nearly all actives have a fitted effect of over 50% in size
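Fission yeast RE007 carrying one integrated HIV-1 vpr copy, seeded at OD 0.01 in PMG+AL medium with 23 nL pinned compound. Grown 24 h at 30 degrees; viability read by BacTiter-Glo luminescence after 5 min.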
LmPK confirm – Confirmation Assay for Inhibitors of Leishmania Mexicana Pyruvate Kinase (LmPK). shares compounds with LmPK inhibitor. purified LmPK, Kinase-Glo ATP luminescence, 1 h. Potency, µM (top dose mostly 57.5 µM), for inactives: at the highest dose activity change, negative = inhibition, actives largely listed as inhibitors. 150 compounds, 40% hits. AID 2559, 2010;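 active = compounds giving a full or partial concentration-response curve, as inhibitors or activators; inconclusive = weak, top-dose-only or unclear curve responses; inactive = no response at any tested dose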
Numbers without * were called inactive; i = inactive; ? = inconclusive; . = not tested or not shown; [ ] = remark or other dose. Only some compounds are listed: those with a hit (about 1.3% of all), similar ones and a draw of the others. Unless noted, calls come from the whole dose curve; as a rule, active = well fitted curve in the direction sought with a large enough effect; inconclusive = small, poorly fitted or top-dose-only effect, or another doubt; inactive = no such curve, though single readings can be large; an effect the other way counts as inactive or inconclusive.

SMILES	AMA1 RON2 block	LmPK inhibitor	TbPYK inhibitor	VACV Venus inh	VACV mCherry inh	RE007 growth inh	LmPK confirm
CCc1ccc(S(=O)(=O)c2c(C(=O)c3ccccc3)cnc3ccc(CC)cc23)cc1	.	.	-4.4%	-10.3%	-12.0%	.	.
CCOC(=O)c1nnn(-c2nonc2N)c1-c1ccc(C)cc1	-1.8%	6.6%	-1.3%	-17.6%	.	-0.1%	5.4%
CC(=O)c1cc(C#N)c(Oc2ccc(F)cc2)nc1C	-6.2%	3.8%	-2.9%	-20.9%	.	-12.9%	4.3%
O=C(/C=C/Nc1ccc(Br)cc1F)c1ccco1	-26.6%	?	-13.6%	-5.9%	-15.0%	?	.
Cc1cccc(-n2c(-c3ccoc3C)n[nH]c2=S)c1	-7.1%[11.6 µM]	?	?	-13.1%	i	0.8%	.
CC[C@]12c3[nH]c4ccc(OC)cc4c3CCN1C(=O)C(CC(=O)NCC13CC4CC(CC(C4)C1)C3)C[C@@H]2C(=O)N1CCN(C(=O)C2CC2)CC1 (some centres undefined)	-28.1%	.	1.5%	-21.3%	i	-9.8%	.
Cc1cccc(CNC(=O)c2cnn(-c3nccc(-c4ccccc4C(F)(F)F)n3)c2C)n1	.	.	.	-12.2%	-10.3%	.	.
CCN(Cc1ccncc1)Cc1cn(C)nc1-c1ccc(Oc2ccccc2)cc1	0.0%	1.7%	4.5%	.	.	0.9%	-2.2%
COC(=O)c1cccc(C(=O)NCc2nc(-c3ccccc3NC(C)=O)oc2C)c1	.	.	.	8.2%	-6.6%	.	.
O=C1CC(C(=O)N2CCOc3ccc(CN4CCC(Oc5cccnc5)CC4)cc3C2)c2ccccc21 (centres undefined)	.	.	.	2.3%	-9.6%	.	.
CC(C)C(NC(=O)c1ccc2c(c1)OCO2)C(=O)N/N=C\c1ccco1 (centres undefined)	0.4%	-0.5%	-4.1%	16.3%	13.0%	-1.8%	8.0%
Cn1cc(CN(Cc2ccccc2)C[C@@H]2CCC(=O)N2)c(-c2ccccc2F)n1	-9.8%	-1.1%	-2.1%	-8.8%	i	-2.0%	6.5%
COc1cc2c(NC3CCN(C)CC3)nc(N3CCCN(C)CC3)nc2cc1OCCN(C)CCN(C)C	.	.	.	-18.2%	-8.3%	.	.
CCOc1ccccc1N1C(=O)c2ccccc2N/C1=C\N1CCN(C(=O)c2ccco2)CC1	.	.	.	-23.5%	-8.6%	.	.
CN(C)c1c(Cl)cc(/C=C/c2ccnc3ccccc23)cc1Br	.	.	.	-15.8%	-21.0%	.	.
c1ccc2nc(-c3nc4ccccc4[nH]3)ccc2c1	21.2%	4.47µM*	?	-18.6%	-8.8%[1.46 µM]	?	9.19µM*
Cc1cccc(NC2=C/C(=N/S(=O)(=O)c3cccs3)c3ccccc3C2=O)c1	?	-14.8%	-29.8%	-0.1%	i	-2.6%	.
COc1ccccc1C(=O)NCCNc1nc2cc(C)cc(C)c2cc1C#N	-1.7%	1.8%	-12.3%	.	.	3.7%	.
COc1ccc(OC)c2[nH]c(=O)c(CCNS(=O)(=O)c3ccc(C)cc3)cc12	-6.1%	1.5%	3.2%	-12.7%	-1.1%	3.3%	5.1%
Cc1cc(C)c2cc(C#N)c(NCCOC(=O)c3ccccc3C)nc2c1	57.7%	0.0%	4.0%	19.1%	5.1%	-6.3%	2.4%
COCc1ccc(C(=O)N2CCOc3ccc(CN4CCN(c5ccc(F)cc5)CC4)cc3C2)o1	.	.	.	-30.7%	-5.1%	.	.
Cc1cc(O)c(-c2cc(O)c(C)cc2O)cc1O	?	0.708µM*	?	.	.	0.1%	?
c1ccc(C2=NNC(=NC3CC3)SC2)cc1	26.5%	4.47µM*	?	-8.0%	i	?	14.6µM*
COC(=O)CSC1=NS(=O)(=O)c2ccccc21	-9.2%	5.01µM*	22.4µM*	-19.0%	i	-17.4%	?
O=C(CSc1ccc(-c2ccccn2)nn1)Nc1nccs1	-6.6%	1.5%	4.4%	-6.0%	-23.1%	-5.5%	.
CC(C)c1c(C(=O)NCc2cccnc2)cnn1-c1nccc(-c2cccs2)n1	.	.	.	-4.3%	-4.2%	.	.
CCOC(=O)c1nn(-c2ccc3c(c2)OCCO3)cc1O	-1.8%	?	2.2%	-9.9%	-16.0%	-14.5%	.
